Records with an inconclusive call do not appear. Calls of active or inactive are those of the source. Rule for the calls, unless noted: active = hit-call score of the fitted dose curve at least 0.9, where 1 is the maximum; inconclusive = response in the unintended direction; inactive = score below 0.9.
Key:
[1] = TOX21_p53_BLA_p3_viability: Viability Assessment in the Tox21 HCT-116 p53 Agonism Beta-lactamase Assay, Phase 3 (AID 2283593)
Summary of the method: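 HCT-116 cells (4000/well) rested 5 h at 37C, then got DMSO compounds by pin tool (217-fold dilution) for 16 h at 37C, 5% CO2. After the bla read, CellTiter-Glo was added and luminescence read at 30 min, room temperature.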

[2] = biological target: Cellular tumor antigen p53 (Homo sapiens) (UniProt P04637); test: TOX21_p53_BLA_p5_ratio: Tox21 HCT-116 p53 Agonism Beta-lactamase Assay, Ratio, Phase 5 (AID 2283599)
Chain of Cellular tumor antigen p53 (Homo sapiens) (P04637 whole entry, looked up): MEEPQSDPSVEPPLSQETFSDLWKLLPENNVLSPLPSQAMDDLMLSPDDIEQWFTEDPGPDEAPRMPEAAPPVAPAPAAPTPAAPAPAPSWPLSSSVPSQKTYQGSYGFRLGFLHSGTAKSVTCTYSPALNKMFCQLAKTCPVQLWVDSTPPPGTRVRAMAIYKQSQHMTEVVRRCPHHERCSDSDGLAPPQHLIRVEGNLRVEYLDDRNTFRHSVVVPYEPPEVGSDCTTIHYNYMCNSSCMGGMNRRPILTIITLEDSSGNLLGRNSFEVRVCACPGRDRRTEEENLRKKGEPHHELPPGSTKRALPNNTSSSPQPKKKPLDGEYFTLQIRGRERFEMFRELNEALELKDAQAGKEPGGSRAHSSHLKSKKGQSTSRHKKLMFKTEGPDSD
Summary of the method: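 HCT-116 cells carrying a p53-inducible beta-lactamase reporter were seeded at 4000 cells/well and dosed after 5 h with compound in DMSO (217-fold dilution). After 16 h at 37C, CCF4-AM substrate was added for 2 h, and the 460/530 nm emission ratio was scored as gain-of-signal versus DMSO.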

[3] = biological target: Cellular tumor antigen p53 (Homo sapiens) (UniProt P04637); test: TOX21_p53_BLA_p4_ratio: Tox21 HCT-116 p53 Agonism Beta-lactamase Assay, Ratio, Phase 4 (AID 2283601)
Summary of the method: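 HCT116 cells carrying an inducible beta-lactamase reporter were plated at 4000 cells/well, rested 5 h, then exposed to compounds in DMSO (217-fold dilution) for 16 h at 37C. CCF4-AM substrate was loaded 2 h at room temperature; 460/530 nm emission ratio scored gain-of-signal versus DMSO.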

[4] = biological target: Cellular tumor antigen p53 (Homo sapiens) (UniProt P04637); test: TOX21_p53_BLA_p3_ratio: Tox21 HCT-116 p53 Agonism Beta-lactamase Assay, Ratio, Phase 3 (AID 2283596)
Summary of the method: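 HCT116 p53-bla cells (4000/well) given compound in DMSO (217-fold dilution) after 5 h, incubated 16 h at 37C. CCF4-AM substrate 2 h at room temperature; 460/530 nm emission ratio, gain fitted against DMSO.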

PGR (gene 5241) [5] = biological target: PGR (gene 5241) (UniProt P06401); test: TOX21_PR_BLA_Followup_Agonist_ratio: Tox21 HEK293 Progesterone Receptor (PR) Agonism Beta-lactamase Follow-Up Assay, Ratio (AID 2283933)
Chain of PGR (gene 5241) (P06401 whole entry, looked up): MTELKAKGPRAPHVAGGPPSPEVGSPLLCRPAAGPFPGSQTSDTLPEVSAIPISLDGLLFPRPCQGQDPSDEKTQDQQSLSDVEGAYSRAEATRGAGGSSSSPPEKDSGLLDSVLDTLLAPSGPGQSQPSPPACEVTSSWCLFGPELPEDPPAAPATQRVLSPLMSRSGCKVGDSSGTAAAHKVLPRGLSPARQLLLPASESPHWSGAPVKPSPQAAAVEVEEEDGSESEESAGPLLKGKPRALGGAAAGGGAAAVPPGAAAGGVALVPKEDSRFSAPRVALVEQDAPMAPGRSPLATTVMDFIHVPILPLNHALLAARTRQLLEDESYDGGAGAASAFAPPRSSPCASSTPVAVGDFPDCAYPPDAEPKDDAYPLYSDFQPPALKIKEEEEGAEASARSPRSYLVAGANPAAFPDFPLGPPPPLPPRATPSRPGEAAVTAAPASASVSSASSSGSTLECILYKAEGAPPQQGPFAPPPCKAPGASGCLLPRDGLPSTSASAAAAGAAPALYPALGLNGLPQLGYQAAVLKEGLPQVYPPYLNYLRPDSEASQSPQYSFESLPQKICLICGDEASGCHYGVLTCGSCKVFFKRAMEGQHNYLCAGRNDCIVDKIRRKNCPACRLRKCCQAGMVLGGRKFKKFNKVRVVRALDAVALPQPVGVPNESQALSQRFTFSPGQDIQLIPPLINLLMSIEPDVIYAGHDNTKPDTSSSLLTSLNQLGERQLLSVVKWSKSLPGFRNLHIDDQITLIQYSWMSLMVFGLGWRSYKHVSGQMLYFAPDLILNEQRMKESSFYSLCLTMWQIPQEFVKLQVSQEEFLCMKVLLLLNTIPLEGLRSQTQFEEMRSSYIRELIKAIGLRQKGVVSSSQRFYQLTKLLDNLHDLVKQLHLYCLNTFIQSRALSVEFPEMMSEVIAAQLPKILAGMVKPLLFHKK
Summary of the method: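 PR-UAS-bla HEK293T cells in medium with 2% charcoal-stripped FBS were dosed after 6 h plating and incubated 16 h at 37C. LiveBLAzer FRET substrate was added for 2 h at room temperature. Cleaved/uncleaved substrate ratio fitted against DMSO; CellTiter-Glo viability run in the same wells.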

PGR (gene 5241) [6] = biological target: PGR (gene 5241) (UniProt P06401); test: TOX21_PR_BLA_Followup_Antagonist_ratio: Tox21 HEK293 Progesterone Receptor (PR) Antagonism Beta-lactamase Follow-Up Assay, Ratio (AID 2283934)
Summary of the method: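 PR-UAS-bla HEK293T cells, 3,000/well in 2% charcoal-stripped FBS, given compound plus 1nM R5020 agonist for 16 hr at 37C. Beta-lactamase FRET substrate 2 hours, ratio cleaved/uncleaved fluorescence; viability by CellTiter-Glo in same wells.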

[7] = TOX21_PR_BLA_Followup_Agonist_viability: Viability Assessment in the Tox21 HEK293 Progesterone Receptor (PR) Agonism Beta-lactamase Follow-Up Assay (AID 2283935);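 note: signal loss means lower viability so actives are cytotoxic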
Summary of the method: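 PR-UAS-bla HEK293T cells in 2% charcoal-stripped FBS medium, plated 6 hr before compound addition, exposed 16 hr at 37C. Viability read by CellTiter-Glo ATP luminescence after 30 min at room temperature, in the same wells as the beta-lactamase readout.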

[8] = TOX21_PR_BLA_Followup_Antagonist_viability: Viability Assessment in the Tox21 HEK293 Progesterone Receptor (PR) Antagonism Beta-lactamase Follow-Up Assay (AID 2283936);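 note: hits lower the luminescence signal meaning cytotoxicity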
Summary of the method: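 PR-UAS-bla HEK293T cells (3,000/well, 2% charcoal-stripped FBS) given compound plus R5020 agonist, 16 h at 37C. CellTiter-Glo added after bla read, 30 min at room temperature; luminescence loss indicates cytotoxicity.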

PGR (gene 5241) [9] = biological target: PGR (gene 5241) (UniProt P06401); test: TOX21_PR_LUC_Followup_Agonist: Tox21 HEK293 Progesterone Receptor (PR) Agonism Luciferase Follow-Up Assay (AID 2283937; active = hit-call score of the fitted dose curve at least 0.9, where 1 is the maximum; inactive = score below 0.9)
Summary of the method: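 HEK293-PR-A-luc cells, conditioned 5 days in 10% charcoal-stripped FBS medium, seeded 3,000/well for 5 h, then compound-treated 16 h at 37C. ONE-Glo luminescence read after 30 min at room temperature; gain of signal versus DMSO.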

[10] = TOX21_PR_LUC_Followup_Antagonist_viability: Viability Assessment in the Tox21 HEK293 Progesterone Receptor (PR) Antagonism Luciferase Follow-Up Assay (AID 2283940)
Summary of the method: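 HEK293-PR-A-luc cells kept in charcoal-stripped FBS medium were plated 5 h before compound addition, then exposed 16 h at 37C; viability read as cellular ATP by luciferase luminescence, loss of signal indicating cytotoxicity.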

[11] = TOX21_PR_LUC_Followup_Agonist_viability: Viability Assessment in the Tox21 HEK293 Progesterone Receptor (PR) Agonism Luciferase Follow-Up Assay (AID 2283941);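 note: loss of signal means cytotoxicity so actives lower viability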
Summary of the method: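 HEK293-PR-A-luc cells, kept in 10% charcoal-stripped FBS medium, were treated with compounds for 16 h at 37C. Viability read as cellular ATP by luciferase-coupled luminescence; loss of signal indicates cytotoxicity.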

[12] = system: Brachyury (BRA) Protein Expression, Deisenroth Lab, TBXT (gene 6862); test: CCTE_Deisenroth_DEVTOX-GLR_legacy_Bra: (Legacy) CCTE's DevTox GLR-Endo Assay Evaluation of Brachyury (BRA) Protein Expression, Deisenroth Lab (AID 2284329; active = hit-call score of the fitted dose curve at least 0.9, where 1 is the maximum; inactive = score below 0.9)
Summary of the method: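 RUES2-GLR human pluripotent cells differentiated 48 h with two 24-h-interval chemical exposures (1 nM - 200 uM, 10 points); fixed, nuclear-stained, imaged. Bra+ cell percentage (intensity 5x BMAD above pluripotent control median) fitted relative to 0.2% DMSO.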

[13] = CCTE_Deisenroth_DEVTOX-GLR_legacy_CellCount: (Legacy) Viability Assessment in CCTE's DevTox GLR-Endo Assay, Deisenroth Lab (AID 2284331; active = hit-call score of the fitted dose curve at least 0.9, where 1 is the maximum; inactive = score below 0.9); settings: actives raise or lower the signal
Summary of the method: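 Human pluripotent RUES2-GLR cells differentiated 48 h with two 24-h-interval exposures, 10-point 1 nM–200 uM series, 0.2% DMSO. Fixed nuclei counted by high-content imaging (5 fields/well); bidirectional fit vs DMSO, n≥4.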

[14] = system: SRY-box transcription factor 17 (SOX17) Protein Expression, Deisenroth Lab, SOX17 (gene 64321); test: CCTE_Deisenroth_DEVTOX-GLR_legacy_Sox17: (Legacy) CCTE's DevTox GLR-Endo Assay Evaluation of SRY-box transcription factor 17 (SOX17) Protein Expression, Deisenroth Lab (AID 2284341; active = hit-call score of the fitted dose curve at least 0.9, where 1 is the maximum; inactive = score below 0.9); settings: actives raise or lower the signal
Summary of the method: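 RUES2-GLR human pluripotent cells differentiated toward endoderm for 48 h, dosed twice at 24 h intervals (1 nM–200 uM, 10 points). Imaging gives % SOX17+ cells (intensity >5x BMAD above pluripotent control median); bidirectional fit versus 0.2% DMSO.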

[15] = system: SRY-box transcription factor 2 (SOX2) Protein Expression, Deisenroth Lab, SOX2 (gene 6657); test: CCTE_Deisenroth_DEVTOX-GLR_legacy_Sox2: (Legacy) CCTE's DevTox GLR-Endo Assay Evaluation of SRY-box transcription factor 2 (SOX2) Protein Expression, Deisenroth Lab (AID 2284346; active = hit-call score of the fitted dose curve at least 0.9, where 1 is the maximum; inactive = score below 0.9)
Summary of the method: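 RUES2-GLR human pluripotent cells seeded 24 h, then differentiated 48 h in defined media with two chemical doses 24 h apart (10-point, 1 nM–200 uM). Fixed, nuclear-stained, imaged; % Sox2+ cells (>5x BMAD over endoderm control median), DMSO-subtracted, fitted upward.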

[16] = system: SRY-box transcription factor 17 (SOX17) Protein Expression, Deisenroth Lab, SOX17 (gene 64321); test: CCTE_Deisenroth_DEVTOX-GLR_Endo_SOX17: CCTE's DevTox GLR-Endo Assay Evaluation of SRY-box transcription factor 17 (SOX17) Protein Expression, Deisenroth Lab (AID 2284413; active = hit-call score of the fitted dose curve at least 0.9, where 1 is the maximum; inactive = score below 0.9)
Summary of the method: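 Endpoint: % change in SOX17+ fraction (SOX17+ cells / cell count) vs 0.2% DMSO solvent control. RUES2-GLR reporter cells, 48 h endoderm differentiation, two doses at 24 h intervals, high-content fluorescence imaging, 5 fields/well.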

[17] = system: Brachyury (BRA) Protein Expression, TBXT (gene 6862); test: CCTE_Deisenroth_DEVTOX-GLR_Endo_BRA: CCTE's DevTox GLR-Endo Assay Evaluation of Brachyury (BRA) Protein Expression, Deisenroth Lab (AID 2284417; active = hit-call score of the fitted dose curve at least 0.9, where 1 is the maximum; inactive = score below 0.9)
Summary of the method: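 RUES2-GLR pluripotent cells differentiated 48 h with two chemical exposures 24 h apart, 10-point range 1 nM - 200 uM. Percentage of BRA+ cells per total count by high-content imaging, minus 0.2% DMSO control.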

[18] = CCTE_Deisenroth_DEVTOX-GLR_Endo_CellCount: Viability Assessment in CCTE's DevTox GLR-Endo Assay, Deisenroth Lab (AID 2284420; active = hit-call score of the fitted dose curve at least 0.9, where 1 is the maximum; inactive = score below 0.9)
Summary of the method: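 Human pluripotent RUES2-GLR line; 24 h pre-seed; 48 h endoderm-directed differentiation; 2 doses, q24h; 10 conc., 1 nM - 200 uM; fix + nuclear dye; 5 fields/well imaged; readout = nuclei count, % change vs 0.2% DMSO; n=4.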

[19] = system: SRY-box transcription factor 17 (SOX17) Protein Expression, Deisenroth Lab, SOX17 (gene 64321); test: CCTE_Deisenroth_DEVTOX-GLR_Pluri_SOX17: CCTE's DevTox GLR-Pluri Assay Evaluation of SRY-box transcription factor 17 (SOX17) Protein Expression, Deisenroth Lab (AID 2284427)
Summary of the method: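 Human RUES2-GLR pluripotent line; 24 h seeding, 48 h defined-media differentiation, 2 doses q24h, 10 conc 1 nM - 200 uM. Fix, nuclear stain, image 5 fields/well. Endpoint = %SOX17+ minus 0.2% DMSO; n=4.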

[20] = system: SRY-box transcription factor 2 (SOX2) Protein Expression, Deisenroth Lab, SOX2 (gene 6657); test: CCTE_Deisenroth_DEVTOX-GLR_Pluri_SOX2: CCTE's DevTox GLR-Pluri Assay Evaluation of SRY-box transcription factor 2 (SOX2) Protein Expression, Deisenroth Lab (AID 2284428; active = hit-call score of the fitted dose curve at least 0.9, where 1 is the maximum; inactive = score below 0.9)
Summary of the method: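 Steps: seed RUES2-GLR cells for 24 h; start 48 h differentiation in defined media; dose test chemicals at 0 and 24 h (1 nM–200 uM); fix, stain nuclei, image; compute SOX2+ percentage against 0.2% DMSO wells.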

[21] = system: Brachyury (BRA) Protein Expression, Deisenroth Lab, TBXT (gene 6862); test: CCTE_Deisenroth_DEVTOX-GLR_Pluri_BRA: CCTE's DevTox GLR-Pluri Assay Evaluation of Brachyury (BRA) Protein Expression, Deisenroth Lab (AID 2284429)
Summary of the method: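 Human pluripotent RUES2-GLR cells, seeded 24 h, were differentiated 48 h in defined media with two chemical doses at 24-h intervals (10-point, 1 nM - 200 uM). Readout: percent BRA+ cells by fluorescent reporter imaging, minus 0.2% DMSO control.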

[22] = CCTE_Deisenroth_DEVTOX-GLR_Pluri_CellCount: Viability Assessment in CCTE's DevTox GLR-Pluri Assay Evaluation of Total Cell Counts, Deisenroth Lab (AID 2284430; active = hit-call score of the fitted dose curve at least 0.9, where 1 is the maximum; inactive = score below 0.9)
Summary of the method: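 RUES2-GLR human pluripotent cells, seeded 24 h, then differentiated 48 h with two chemical exposures 24 h apart; 10-point series 1 nM - 200 uM. Fixed, nuclear-stained, imaged (5 fields/well); nuclei count as % change vs 0.2% DMSO.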

[23] = TOX21_p53_BLA_p5_viability: Viability Assessment in the Tox21 HCT-116 p53 Agonism Beta-lactamase Assay, Phase 5 (AID 2283600)
Summary of the method: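 4000 cells/well; 5 h pre-incubation; DMSO compounds pin-transferred, 217-fold dilution; 16 h, 37C/5% CO2; CCF4-AM 2 h RT; CellTiter-Glo 30 min RT; luminescence.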

[24] = TOX21_p53_BLA_p4_viability: Viability Assessment in the Tox21 HCT-116 p53 Agonism Beta-lactamase Assay, Phase 4 (AID 2283597);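 note: hits lower the luminescence signal meaning cytotoxicity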
Summary of the method: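 Cells plated, 5 h pre-incubation; DMSO compounds pinned (217-fold dilution); 16 h, 37C/5% CO2; CCF4-AM 2 h RT; CellTiter-Glo 30 min RT; luminescence read.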

Measured: outcome

Cc1cccc(C)c1N(CCCc1cccnc1)C(=O)C(C)N (stereo not given)
inactive: [1] | [2] | [3]

CN1CCN2c3ncccc3Cc3ccccc3C2C1 (stereo not given)
inactive: [4]

c1ccc2cnncc2c1
inactive: [1] | [3]

CN(C)CCCN1c2ccccc2Sc2ccccc21
inactive: [4]

OCC(F)(F)F
inactive: [4]

CN1CCN(C2=Nc3cc(F)ccc3Cc3ccccc32)CC1
inactive: PGR (gene 5241) [5] | PGR (gene 5241) [6] | [7] | [8] | PGR (gene 5241) [9] | [10] | [11]

Nc1nc2c(ncn2COCCO)c(=O)[nH]1
inactive: [12] | [13] | [14] | [15] | [16] | [17] | [18] | [19] | [20] | [21] | [22]

CC(C)NCC(O)COc1ccccc1-n1cccc1 (stereo not given)
inactive: [4] | [23] | [3]

OCCCCCCCl
inactive: [4] | [3]

C[C@H]1[C@H](NC(=O)C(=NOC(C)(C)C(=O)O)c2csc(N)n2)C(=O)N1S(=O)(=O)O
inactive: [4] | [3]

CS(=O)(=O)NC(=O)CCC/C=C\C[C@H]1C(=O)C[C@@H](O)[C@@H]1/C=C/[C@H](O)COc1ccccc1
inactive: [24] | [2]

— PubChem BioAssay (EPA / NIEHS)
